# Experimental data reported in ChEMBL document CHEMBL5606460, “ASAP - DENV-2 NS2B-NS3 protease fluorescence single point” (2024).
# In all, about 2,000 compounds went through this assay and about 110 (5.5%) showed an effect of 50% or more. The sample as a whole holds a higher share of strong results than the screen did.
# Biological target: Genome polyprotein (dengue virus type 2) (UniProt P29990)
# [1] = Thailand/16681/1984, Concentration 25.0 uM, Number of replicates 1.0
compound,measurement,setting,value
CCCN(C[C@H](O)COc1ccccc1C(=O)CCc1ccccc1)C(=O)C1CCN(c2ccc(C=O)cc2)CC1,inhibition,[1],15.7%
Cc1cc(CO)c2cccc(Cc3cccc(C(=O)N4CC[C@@H](CO)C4)c3)c2n1,inhibition,"Thailand/16681/1984, Concentration 49.95 uM, Number of replicates 2.0, Standard deviation 1.5846275376108605 %",1.42%
same,inhibition,"Thailand/16681/1984, Concentration 99.9 uM, Number of replicates 2.0, Standard deviation 0.9371220268229934 %",23.4%
Cc1cc(CO)c2cccc(Cc3ccccc3C(=O)N3CC[C@@H](CO)C3)c2n1,inhibition,"Thailand/16681/1984, Concentration 49.95 uM, Number of replicates 2.0, Standard deviation 0.1537915321395842 %",-0.863%
same,inhibition,"Thailand/16681/1984, Concentration 99.9 uM, Number of replicates 2.0, Standard deviation 0.5490500301245094 %",3.93%
Cc1cc(CO)c2cccc(Cc3ccccc3C(=O)N3CCC(CN)CC3)c2n1,inhibition,"Thailand/16681/1984, Concentration 49.95 uM, Number of replicates 2.0, Standard deviation 7.669453256982897 %",67%
same,inhibition,"Thailand/16681/1984, Concentration 99.9 uM, Number of replicates 2.0, Standard deviation 4.997502207892192 %",86.3%
Cc1cc(CO)c2cccc(Cc3ccccc3C(=O)N3CCC(C(=O)O)CC3)c2n1,inhibition,"Thailand/16681/1984, Concentration 49.95 uM, Number of replicates 2.0, Standard deviation 0.622352552136526 %",0.457%
same,inhibition,"Thailand/16681/1984, Concentration 99.9 uM, Number of replicates 2.0, Standard deviation 0.7955477281018075 %",4.68%
Cc1cc(CO)c2cccc(Cc3cccc(C(=O)N4CCC(C(=O)O)CC4)c3)c2n1,inhibition,"Thailand/16681/1984, Concentration 49.95 uM, Number of replicates 2.0, Standard deviation 0.11067239798039237 %",-0.531%
same,inhibition,"Thailand/16681/1984, Concentration 99.9 uM, Number of replicates 2.0, Standard deviation 0.04599367566818035 %",2.3%
Cc1cc(CO)c2cccc(Cc3cccc(C(=O)N4CCC(CN)CC4)c3)c2n1,inhibition,"Thailand/16681/1984, Concentration 49.95 uM, Number of replicates 2.0, Standard deviation 0.03521723226612688 %",98.6%
same,inhibition,"Thailand/16681/1984, Concentration 99.9 uM, Number of replicates 2.0, Standard deviation 0.007908771829372243 %",98.5%
O=Cc1ccc(N2CCC(C(=O)NC3CN(C(c4ccccc4)c4ccccc4)C3)CC2)cc1,inhibition,[1],2.62%
CC(C)N(C[C@H](O)COc1ccc(CC(N)=O)cc1)C(=O)C1CCN(c2ccc(C=O)cc2)CC1,inhibition,[1],13.4%
Cc1ccc(S(N)(=O)=O)c(NCc2ccc(N3CCN(C)CC3)cc2)c1,inhibition,"Thailand/16681/1984, Concentration 49.5 uM, Number of replicates 2.0, Standard deviation 0.9591550294519122 %",-0.337%
same,inhibition,"Thailand/16681/1984, Concentration 99.01 uM, Number of replicates 2.0, Standard deviation 0.6629248720953049 %",1.24%
same,inhibition,"Thailand/16681/1984, Concentration 198.0 uM, Number of replicates 2.0, Standard deviation 0.09920698004573132 %",1.03%
CCc1ccc(CN(CC(C)C)C(=O)C2CCN(c3ccc(C=O)cc3)CC2)cc1,inhibition,[1],13.3%
O=Cc1ccc(N2CCC(C(=O)Nc3ccccc3Sc3ccccc3)CC2)cc1,inhibition,[1],12.1%
CNC(=O)c1cc(Cl)ccc1NS(=O)(=O)c1cccc(S(N)(=O)=O)c1,inhibition,"Thailand/16681/1984, Concentration 49.5 uM, Number of replicates 2.0, Standard deviation 0.4003966624337367 %",1.73%
same,inhibition,"Thailand/16681/1984, Concentration 99.01 uM, Number of replicates 2.0, Standard deviation 1.0615056375609497 %",3.26%
same,inhibition,"Thailand/16681/1984, Concentration 198.0 uM, Number of replicates 2.0, Standard deviation 0.04640199433655389 %",5.28%
CCc1cccc(S(=O)(=O)Nc2ccc(Cl)cc2C(=O)NC)c1,inhibition,"Thailand/16681/1984, Concentration 49.5 uM, Number of replicates 2.0, Standard deviation 0.31892086155653854 %",0.409%
same,inhibition,"Thailand/16681/1984, Concentration 99.01 uM, Number of replicates 2.0, Standard deviation 0.4824817381530084 %",0.666%
same,inhibition,"Thailand/16681/1984, Concentration 198.0 uM, Number of replicates 2.0, Standard deviation 0.7239504320191382 %",1.73%
NC(=O)c1ccccc1NS(=O)(=O)c1ccc(Oc2ccccc2Cl)cc1,inhibition,"Thailand/16681/1984, Concentration 49.5 uM, Number of replicates 2.0, Standard deviation 0.6673279112123895 %",5.67%
same,inhibition,"Thailand/16681/1984, Concentration 99.01 uM, Number of replicates 2.0, Standard deviation 2.0636931261780913 %",38.8%
same,inhibition,"Thailand/16681/1984, Concentration 198.0 uM, Number of replicates 2.0, Standard deviation 0.3870011295715193 %",81.3%
CNC(=O)c1ccccc1NS(=O)(=O)c1ccc(Oc2ccccc2Cl)cc1,inhibition,"Thailand/16681/1984, Concentration 49.5 uM, Number of replicates 2.0, Standard deviation 0.8338499147497574 %",0.494%
same,inhibition,"Thailand/16681/1984, Concentration 99.01 uM, Number of replicates 2.0, Standard deviation 3.066215993073902 %",-2.05%
same,inhibition,"Thailand/16681/1984, Concentration 198.0 uM, Number of replicates 2.0, Standard deviation 2.7475277663160753 %",-6.31%
CNC(=O)c1cc(Cl)ccc1NS(=O)(=O)c1cccc(Oc2ccccc2)c1,inhibition,"Thailand/16681/1984, Concentration 49.5 uM, Number of replicates 2.0, Standard deviation 1.273206391645472 %",8.45%
same,inhibition,"Thailand/16681/1984, Concentration 99.01 uM, Number of replicates 2.0, Standard deviation 0.33776821571418564 %",23.8%
same,inhibition,"Thailand/16681/1984, Concentration 198.0 uM, Number of replicates 2.0, Standard deviation 0.06600533651594093 %",89.9%
O=C(c1cc(Cl)ccc1NS(=O)(=O)c1ccc(Oc2ccccc2Cl)cc1)N1CCC[C@H](O)C1,inhibition,"Thailand/16681/1984, Concentration 49.5 uM, Number of replicates 2.0, Standard deviation 1.2236693461292836 %",22.2%
same,inhibition,"Thailand/16681/1984, Concentration 99.01 uM, Number of replicates 2.0, Standard deviation 0.043163767671764885 %",86.9%
same,inhibition,"Thailand/16681/1984, Concentration 198.0 uM, Number of replicates 2.0, Standard deviation 0.0596286869236367 %",96.8%
CNC(=O)[C@H]1CCCN1S(=O)(=O)c1ccc(Oc2ccccc2Cl)cc1,inhibition,"Thailand/16681/1984, Concentration 49.5 uM, Number of replicates 2.0, Standard deviation 0.43290983719310167 %",-4.62%
same,inhibition,"Thailand/16681/1984, Concentration 99.01 uM, Number of replicates 2.0, Standard deviation 1.120416310773355 %",-4.38%
same,inhibition,"Thailand/16681/1984, Concentration 198.0 uM, Number of replicates 2.0, Standard deviation 0.24124704358981106 %",-3.59%
O=S(=O)(Nc1ccccc1)c1ccc(Oc2ccccc2Cl)cc1,inhibition,"Thailand/16681/1984, Concentration 49.5 uM, Number of replicates 2.0, Standard deviation 1.8105423163556815 %",1.05%
same,inhibition,"Thailand/16681/1984, Concentration 99.01 uM, Number of replicates 2.0, Standard deviation 1.556829309720985 %",2.93%
same,inhibition,"Thailand/16681/1984, Concentration 198.0 uM, Number of replicates 2.0, Standard deviation 1.335088080503107 %",5.83%
CNC(=O)c1cc(Cl)ccc1NS(=O)(=O)c1ccc(F)c(C(=O)N2CCCC2)c1,inhibition,"Thailand/16681/1984, Concentration 49.5 uM, Number of replicates 2.0, Standard deviation 0.7714528805703116 %",-4.6%
same,inhibition,"Thailand/16681/1984, Concentration 99.01 uM, Number of replicates 2.0, Standard deviation 1.6986403894371052 %",-2.1%
same,inhibition,"Thailand/16681/1984, Concentration 198.0 uM, Number of replicates 2.0, Standard deviation 1.4542094148600992 %",1.16%
